This excerpt belongs to a sample that is enriched for hits.
PD-1 reversal: activators reversing PD-1 mediated T-cell inhibition. primary human CD4 T cells, PD-L1 beads, CellTiter-Glo 96 h. activation, % (test concentration not listed). 29,000 tested, under 10 active. AID 2316; call rule not given here;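 also: 0% = median vehicle wells and 100% = positive control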
NOMO-1 viab: STK33 inhibitor candidate reducing NOMO-1 cell viability; AID 2330; NOMO-1 AML viability, CellTiter-Glo luminescence, 72 h; actives 7.5% (n = 37,000); inhibition, % (no concentration beside the values); in the data active = inhibition above about 80%; inconclusive = no clear call, values can overlap the other calls
STK33 kin inh: inhibitors of human STK33 kinase. Q9BYT3. ADP-Glo luminescence, MBP substrate. inhibition, % at 12.5 µM. actives 0.44% (n = 27,000); in the data active = inhibition above about 20%; inconclusive = no clear call, values can overlap the other calls
Target sequence (Q9BYT3 whole entry, looked up): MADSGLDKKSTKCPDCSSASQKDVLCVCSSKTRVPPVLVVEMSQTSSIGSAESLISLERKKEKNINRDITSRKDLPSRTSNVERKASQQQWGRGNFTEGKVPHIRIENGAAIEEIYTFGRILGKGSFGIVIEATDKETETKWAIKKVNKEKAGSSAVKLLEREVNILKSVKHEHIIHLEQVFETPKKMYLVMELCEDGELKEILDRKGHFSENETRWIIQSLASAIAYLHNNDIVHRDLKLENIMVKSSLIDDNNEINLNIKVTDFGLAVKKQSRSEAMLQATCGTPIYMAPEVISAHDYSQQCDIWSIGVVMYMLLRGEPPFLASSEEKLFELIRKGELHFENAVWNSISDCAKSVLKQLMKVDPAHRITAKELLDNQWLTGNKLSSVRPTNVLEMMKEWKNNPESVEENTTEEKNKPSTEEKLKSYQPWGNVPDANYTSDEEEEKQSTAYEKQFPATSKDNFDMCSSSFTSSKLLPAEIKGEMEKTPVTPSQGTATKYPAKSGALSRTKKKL
Starred values were filed as active, the others as inactive; u = inconclusive; x = no result shown.

SMILES | PD-1 reversal | NOMO-1 viab | STK33 kin inh
O=C(CN1C(=O)c2ccccc2C1=O)Oc1ccc(C(=O)Nc2ccccc2)cc1 | x | 7 | 0
CCOC(=O)Nc1cc(=O)c2ccccc2o1 | 3 | 119* | 4
c1ccc(C2=N[C@H](c3ccccc3)[C@H](c3ccccc3)N2)cc1 | -2 | 44 | x
COc1ccccc1CC(=O)Nc1ccc(-c2nc3ccccc3[nH]2)cc1 | -6 | 135* | x
C[C@@H]1CN([C@H](C)CO)C(=O)c2cccc(NC(=O)Nc3ccc4c(c3)OCO4)c2O[C@H]1CN(C)Cc1ccccc1 | -3 | 97* | x
C[C@H]1CN([C@@H](C)CO)C(=O)c2cccc(NS(C)(=O)=O)c2O[C@@H]1CN(C)Cc1ccc(C(=O)Nc2ccccc2N)cc1 | -1 | 12 | x
C[C@@H]1CN([C@@H](C)CO)C(=O)c2cc(NS(=O)(=O)c3ccc(F)cc3)ccc2O[C@H]1CN(C)Cc1ccccc1 | 1 | 6 | x
Cc1noc(C)c1S(=O)(=O)Nc1ccc2c(c1)C(=O)N([C@@H](C)CO)C[C@@H](C)[C@H](CN(C)Cc1ccc(C(=O)Nc3ccccc3N)cc1)O2 | -2 | 12 | x
CC(C)(C)c1ccc(CSCC(=O)Nc2ccccc2C#N)cc1 | 0 | 36 | x
CN(CC(=O)Nc1ccc(C(N)=O)cc1)S(=O)(=O)c1ccc(F)cc1 | 3 | 18 | -3
CCN(CC)C(=S)Oc1ccc(I)cc1 | 1 | -4 | x
C[C@H]1CN([C@@H](C)CO)C(=O)c2cccc(NS(=O)(=O)c3ccc(F)cc3)c2O[C@@H]1CN(C)Cc1ccc(C(=O)Nc2ccccc2N)cc1 | 1 | 94* | x
COc1ccc(CN(C)C[C@@H]2Oc3ccc(NC(=O)Nc4cccc5ccccc45)cc3CC(=O)N([C@@H](C)CO)C[C@@H]2C)cc1 | x | 25 | -3
Cc1ccccc1NC(=O)CCC(=O)OC1CCC(C(C)(C)C)CC1 (stereo unspecified) | 0 | 93* | x
O=C(CCN1C(=O)C2C3c4ccccc4C(c4ccccc43)C2C1=O)Oc1cccc2cccnc12 (stereo unspecified) | -16 | 118* | -1
CC(C)n1cnc2c(NCc3ccccc3)nc(NCCCO)nc21 | 2 | x | x
COc1cc(O)c(C(=O)/C=C/c2ccc(OC)c(OC)c2)c(OC)c1 | 0 | 33 | 0
C[C@H](CO)N1C[C@H](C)[C@H](CN(C)Cc2ccc(C(F)(F)F)cc2)Oc2ccc(NS(=O)(=O)c3ccccc3)cc2C1=O | -3 | 29 | x
Cc1ccc(S(=O)(=O)N(C)C[C@@H]2Oc3ccc(NC(=O)Nc4ccc(C(F)(F)F)cc4)cc3CC(=O)N([C@H](C)CO)C[C@@H]2C)cc1 | -3 | 126* | 2
COC(=O)Nc1nc2ccc(C(=O)c3cccs3)cc2[nH]1 | -23 | 94* | 22*
O=c1c(O)c(-c2ccc(O)c(O)c2)oc2cc(O)cc(O)c12 | 3 | 58 | 38*
CCOC(=O)c1ccccc1NC(=O)COc1ccc(C)cc1C(C)(C)C | -6 | 45 | 2
CNC(=O)c1cccc2c1-c1ccccc1C2=O | 0 | 17 | x
CCc1ccccc1NC(=O)COc1ccc2c(=O)c(Oc3ccccc3Cl)coc2c1 | x | 6 | 1
Cc1cnn(CCCNC(=O)NC23CC4CC(CC(C4)C2)C3)c1 | 0 | 15 | -1
SMILES | PD-1 reversal | NOMO-1 viab | STK33 kin inh
CC(OC(=O)c1cccc(O)c1)C(=O)O (stereo unspecified) | -2 | -7 | 1
N#Cc1ccc(C=NCCN2CCNC2=O)cc1 | 1 | 1 | 1
Cn1c(SCC(=O)Nc2ccc3ccccc3c2)nnc1-c1cc2ccccc2o1 | 0 | -5 | -2
COc1cc(CO)cc(Br)c1OCc1cccc([N+](=O)[O-])c1 | 1 | -5 | 0
COc1ccc(-n2c(C)nnc2SCC(=O)Nc2ccc(F)c(Cl)c2)cc1 | x | 0 | 0
CCOc1cc(C)c(Cl)cc1S(=O)(=O)NCc1ccccn1 | x | 15 | 1
CC(=O)Nc1ccc(NC(=O)CCCN2C(=O)c3ccccc3C2=O)cc1 | 1 | -28 | -2
Cc1cc(NC(=O)CSc2nc3ccccc3[nH]2)ccc1Cl | x | 45 | 0
Cc1cc(C)c(C)c(S(=O)(=O)N2CCN(c3ncnc4sc5c(c34)CCCC5)CC2)c1C | 0 | 15 | x
CC(=O)O[C@H]1C(=O)[C@@]2(C)[C@H]([C@H](OC(=O)c3ccccc3)[C@]3(O)C[C@H](OC(=O)[C@H](O)[C@@H](NC(=O)c4ccccc4)c4ccccc4)C(C)=C1C3(C)C)[C@]1(OC(C)=O)CO[C@@H]1C[C@@H]2O | -3 | 141* | 0
C[C@H](CO)N1C[C@H](C)[C@H](CN(C)Cc2ccc(-c3ccccc3)cc2)Oc2ccc(NC(=O)Nc3ccccc3)cc2C1=O | 1 | -14 | 9
COc1ccc(C)cc1N(CC(=O)Nc1ccc(C)c(Cl)c1)S(C)(=O)=O | x | -13 | 3
Cc1nn(-c2cc(Cl)ccc2Cl)c(N)c1-c1nc(-c2ccccc2)cs1 | 0 | 27 | x
Cc1ccc([N+](=O)[O-])cc1NC(=O)CN(C)S(=O)(=O)c1ccc(Br)cc1 | 1 | -17 | 1
Cc1c(C#N)c2ccccc2n1CC(=O)NCCc1c[nH]c2ccccc12 | x | 18 | 3
c1ccc(-c2cnc3nonc3n2)cc1 | -5 | 115* | x
C[C@@H]1CN([C@H](C)CO)C(=O)Cc2cc(NS(=O)(=O)c3ccccc3)ccc2O[C@@H]1CN(C)CC1CCCCC1 | -2 | 45 | -1
C[C@@H]1CN([C@@H](C)CO)C(=O)Cc2cc(N(C)C)ccc2O[C@@H]1CN(C)Cc1ccc(C(=O)Nc2ccccc2N)cc1 | -3 | 140* | x
COc1ccc(S(=O)(=O)Nc2cccc3c2O[C@@H](CN(C)Cc2ccc(Cl)c(Cl)c2)[C@@H](C)CN([C@H](C)CO)C3=O)cc1 | -3 | 115* | x
C[C@@H]1CN([C@@H](C)CO)C(=O)c2cc(NC(=O)Nc3ccc(C(F)(F)F)cc3)ccc2O[C@@H]1CN(C)Cc1ccc(-c2ccccc2)cc1 | -5 | 126* | x
COc1ccc(NC(=O)Nc2ccc3c(c2)C(=O)N([C@@H](C)CO)C[C@H](C)[C@@H](CN(C)Cc2ccc(-c4ccccc4)cc2)O3)cc1 | -5 | 82* | 4
CCN(CC)c1cc(-c2cccs2)nc(SCC(=O)c2cccs2)c1C#N | -2 | 122* | x
Cc1ccc(N(CC(N)=O)S(C)(=O)=O)c(C)c1 | 1 | 18 | 0
Cc1ccc(C(=O)CC(C(=O)O)N2CCN(C)CC2)cc1 (stereo unspecified) | -6 | 14 | 0
O=C(CSc1n[nH]c(-c2ccc(Cl)cc2)n1)c1ccc(Br)cc1 | -3 | 30 | 1
CCOc1ccc(NS(=O)(=O)c2cc(C(=O)O)ccc2OC)cc1 | 4 | 17 | -4
Cc1cccc(C=Nc2c(C)n(C)n(-c3ccccc3)c2=O)c1 | 3 | -1 | -2
C[C@H](CO)N1C[C@H](C)[C@@H](CN(C)CC2CC2)Oc2c(NC(=O)Nc3ccc(C(F)(F)F)cc3)cccc2C1=O | -2 | 99* | x
COC(=O)c1cc2c(C)nn(-c3ccccc3)c2s1 | 0 | 9 | x

Assay outcomes deposited in PubChem by Broad Institute.
